{"source": "PubChem BioAssay AID1851", "about": "(National Center for Advancing Translational Sciences (NCATS), 2009)", "note": "About 2,600 (16%) of roughly 16,000 compounds were called active. Not shown: some 20% with an inconclusive outcome. Calls come from the whole dose curve; as a rule, active = well fitted curve in the direction sought with a large enough effect; inconclusive = small, poorly fitted or top-dose-only effect, or effect the other way; inactive = no such curve, though single readings can be large or run the other way. Only a sample is shown. % is set by controls: 0 for no effect and ±100 for the full control effect."}
{"target": "Cytochrome P450 2D6 (Homo sapiens) (UniProt P10635)", "sequence (P10635 whole entry, looked up)": "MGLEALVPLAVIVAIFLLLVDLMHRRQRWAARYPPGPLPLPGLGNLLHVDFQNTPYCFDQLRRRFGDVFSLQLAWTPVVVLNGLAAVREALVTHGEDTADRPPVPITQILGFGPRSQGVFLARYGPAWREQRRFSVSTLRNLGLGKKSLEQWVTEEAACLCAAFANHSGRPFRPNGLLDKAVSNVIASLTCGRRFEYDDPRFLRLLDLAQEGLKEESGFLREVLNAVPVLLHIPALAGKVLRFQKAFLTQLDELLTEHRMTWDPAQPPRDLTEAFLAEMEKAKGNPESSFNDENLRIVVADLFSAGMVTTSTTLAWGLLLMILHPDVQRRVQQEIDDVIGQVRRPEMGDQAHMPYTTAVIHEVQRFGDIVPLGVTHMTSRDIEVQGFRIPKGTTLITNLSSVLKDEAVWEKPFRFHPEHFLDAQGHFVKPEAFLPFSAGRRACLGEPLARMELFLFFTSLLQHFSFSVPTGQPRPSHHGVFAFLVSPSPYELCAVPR", "assay": "Cytochrome panel assay with activity outcomes", "details": "recombinant CYP, pro-luciferin dealkylation, luminescence, p450-cyp2d6; series mostly up to 57.1 µM"}
{"smiles": "Nc1nc(N)c(N=Nc2ccc(C(=O)O)c(O)c2)c(N)n1", "activity, negative = inhibition": "-8.46% [at 11.4 µM] (inactive)"}
{"smiles": "Cc1ccc(SCc2cc(=O)[nH]c(/N=C(\\N)Nc3ccc(C)c(C)c3)n2)cc1", "AC50": "inactive"}
{"smiles": "COc1ccc(-n2c(=O)[nH]cc(C(=O)Nc3ccc4c(c3)OCCO4)c2=O)cc1", "AC50": "inactive"}
{"smiles": "Cc1cc(=O)oc(C)c1C(=O)NCc1ccccc1", "AC50": "inactive"}
{"smiles": "O=C(NCC1COc2ccccc2O1)C1CCN(S(=O)(=O)c2cccc3nsnc23)CC1", "note": "(stereo unspecified)", "AC50": "3.55 µM (active)"}
{"smiles": "O=[N+]([O-])c1cccc(/C=N/Nc2cc(Cl)nc(-c3ccccc3)n2)c1", "AC50": "inactive"}
{"smiles": "Cc1onc(-c2ccccc2Cl)c1C(=O)NCC(=O)O", "AC50": "inactive"}
{"smiles": "CC(=O)NC(CCS(C)(=O)=O)C(=O)Nc1c(F)cccc1F", "note": "(stereo unspecified)", "AC50": "inactive"}
{"smiles": "CCOC(=O)C1=C(CN2c3ccccc3CC2C)NC(=O)NC1c1ccccc1", "note": "(stereo unspecified)", "AC50": "inactive"}
{"smiles": "O=C(NN=C1C2CC3CC(C2)CC1C3)c1ccncc1", "AC50": "inactive"}
{"smiles": "COc1ccc(COC(=O)N/N=C2/C[C@@H](O)[C@@H](O)[C@@H]3[C@H]4C(=O)N(c5ccc(F)cc5F)C(=O)[C@@H]4CC[C@@H]23)cc1", "activity, negative = inhibition": "-3.12% [at 11.4 µM] (inactive)"}
{"smiles": "NC(N)=NC(N)=Nc1ccccc1", "AC50": "inactive"}
{"smiles": "COc1ccc(NC(=O)c2cc3n(n2)C(C(F)(F)F)CC(c2ccc4c(c2)OCO4)N3)cc1OC", "note": "(stereo unspecified)", "AC50": "inactive"}
{"smiles": "Cc1cc(C(C)(C)C)c(OCCCN2CCOCC2)c(C(C)(C)C)c1", "AC50": "2 µM (active)"}
{"smiles": "O=C(COC(=O)c1cccnc1Nc1cccc(C(F)(F)F)c1)NCc1ccc2c(c1)OCO2", "AC50": "1.12 µM (active)"}
{"smiles": "Cc1cc(C(=O)CSc2nnc(-c3ccccc3)o2)c(C)n1CC1COc2ccccc2O1", "note": "(stereo unspecified)", "AC50": "inactive"}
{"smiles": "COCCn1c(=O)c(-c2cccc(C#N)c2)nc2cnc(OCc3ccccc3)nc21", "AC50": "inactive"}
{"smiles": "COc1ccc(NC(=O)N2CC3(CCN(C(=O)c4csnn4)CC3)C2)cc1", "AC50": "inactive"}
{"smiles": "Cc1nc(C(=O)Nc2ccc(Cl)cc2Cl)nn1-c1cc(OC(C)C)c(Cl)cc1Cl", "AC50": "inactive"}
{"smiles": "CCOc1ccc(-c2cc(CCCC(=O)Nc3cc(OC)ccc3OC)no2)cc1", "AC50": "inactive"}
{"smiles": "Cc1cc(C)n(-c2nc(SCCN(C)C)c3c4c(sc3n2)CCCC4)n1", "AC50": "0.794 µM (active)"}
{"smiles": "O=C(NCc1ccccc1)c1ccc(Cl)cc1[N+](=O)[O-]", "AC50": "inactive"}
{"smiles": "Cc1cnc(CNc2ncncc2-c2cccc(C#N)c2)cn1", "AC50": "inactive"}
{"smiles": "N[C@@H](CSC(=O)c1ccccc1)C(=O)O", "activity, negative = inhibition": "9.96% [at 11.4 µM] (inactive)"}
{"smiles": "Cc1cc(C)c(S(=O)(=O)Nc2ccccc2C(F)(F)F)c(C)c1", "AC50": "6.31 µM (active)"}
{"smiles": "Nc1nc2c(c(=O)[nH]1)N(C=O)[C@H](CNc1ccc(C(=O)N[C@@H](CCC(=O)O)C(=O)O)cc1)CN2", "activity, negative = inhibition": "2.81% [at 25.6 µM] (inactive)"}
{"smiles": "C[C@H](N[C@@H](C)COc1ccccc1)[C@H](O)c1ccc(O)cc1", "AC50": "0.316 µM (active)"}
{"smiles": "CCCS(=O)(=O)N1CCCC(C(=O)NCCCOC(C)C)C1", "note": "(stereo unspecified)", "AC50": "inactive"}
{"smiles": "COc1cccc(Nc2ncc3nc(CCc4ccccc4)c(=O)n(C4CC4)c3n2)c1", "AC50": "inactive"}
{"smiles": "CC(NC(=O)c1ccc(N2CCCC2=O)cc1)c1ccccc1", "note": "(stereo unspecified)", "AC50": "7.94 µM (active)"}
{"smiles": "C=CCNC(=O)c1onc(CSc2ccc(F)cc2)c1C(=O)O", "AC50": "inactive"}
{"smiles": "Cc1ncc(N=Nc2ccccc2Cl)c(-c2ccccc2)n1", "AC50": "inactive"}
{"smiles": "N#CCSc1ncnc2c1cnn2CCO", "AC50": "inactive"}
{"smiles": "O=C(COc1ccc(Br)cc1)N1CCC(c2ccccc2)C1", "note": "(stereo unspecified)", "AC50": "17.8 µM (active)"}
{"smiles": "CCOC(=O)CSC1=C(C#N)C(C)C2=C(CCCC2=O)N1", "note": "(stereo unspecified)", "AC50": "inactive"}
{"smiles": "CN1C2C=C(N(CCc3c[nH]c4ccccc34)C(=O)c3ccc(Cl)cc3)CC1CC2", "note": "(stereo unspecified)", "AC50": "0.398 µM (active)"}
{"smiles": "O=C1Nc2ccccc2Nc2ncccc21", "AC50": "inactive"}
{"smiles": "O=C(N/N=C/c1cccc([N+](=O)[O-])c1)c1cc2c(ccc3ccccc32)o1", "AC50": "inactive"}
{"smiles": "CN(C)c1ncc2nc(-c3ccccc3)c(=O)n(CCC#N)c2n1", "AC50": "1 µM (active)"}
{"smiles": "COc1c2ccoc2nc2c(OC)c(OC[C@H](O)C(C)(C)O)ccc12", "activity, negative = inhibition": "-1.44% [at 25.6 µM] (inactive)"}
{"smiles": "COc1ccc(CCNC(=O)CCCCCN2C(=O)c3ccccc3C2=O)cc1", "AC50": "5.01 µM (active)"}
{"smiles": "CCOC(=O)C1=C(N)n2c(s/c(=C\\c3ccco3)c2=O)=C(C(=O)OCC)C1c1ccco1", "note": "(stereo unspecified)", "AC50": "inactive"}
{"smiles": "CCCOc1ccc(CSC(CC(=O)O)C(=O)O)cc1", "note": "(stereo unspecified)", "AC50": "inactive"}
{"smiles": "COC(=O)c1c(-n2c(C)cc(C=O)c2C)sc2c1CCCC2", "AC50": "inactive"}
{"smiles": "O=C(c1csnn1)N1CCC2(CCCN(c3ccc(-c4ccccc4)cc3)C2)CC1", "AC50": "inactive"}
{"smiles": "COCCn1c(=O)c(-c2ccc(F)c(F)c2)nc2cncnc21", "AC50": "inactive"}
{"smiles": "Cc1nn(C)c(Cl)c1NC(=O)OCc1ccc(Cl)cc1Cl", "AC50": "inactive"}
{"smiles": "Cc1c(NC(=O)CSc2nnnn2C)c(=O)n(-c2ccccc2)n1C", "AC50": "inactive"}
{"smiles": "O=c1c2c(n3cnnc3n1-c1ccccc1)-c1ccccc1CC21CCCCC1", "AC50": "inactive"}
{"smiles": "Clc1ccccc1CSc1nnc(-c2ccncc2)o1", "AC50": "2 µM (active)"}
{"smiles": "Cc1cc(C)nc(Nc2n[nH]c(COc3cccc4ccccc34)n2)n1", "AC50": "inactive"}
{"smiles": "O=C(CSc1nc2ccccc2o1)NC(=O)NCc1ccccc1", "AC50": "inactive"}
{"smiles": "O=C(O)c1ccc(OCc2ccccc2)c(Cl)c1", "activity, negative = inhibition": "4.91% [at 11.4 µM] (inactive)"}
{"smiles": "CN(Cc1ccco1)c1ncnc2ccc(-c3cccnc3)cc12", "AC50": "2 µM (active)"}
{"smiles": "NC(N)=NC(N)=Nc1ccccc1", "note": "(tested in a mixture with another compound)", "activity, negative = inhibition": "-8.99% [at 11.4 µM] (inactive)"}
{"smiles": "COc1cc(C2NC(=O)NC(O)(C(F)(F)F)C2C(=O)c2ccc(Cl)cc2)ccc1O", "note": "(stereo unspecified)", "AC50": "inactive"}
{"smiles": "CC(C)(C)c1cc(C(=O)O)c(CN2CCCCC2)o1", "AC50": "inactive"}
{"smiles": "O=C(NCc1ccccc1)C(c1ccc(F)cc1)N(Cc1ccco1)C(=O)c1ccccn1", "note": "(stereo unspecified)", "AC50": "inactive"}
{"smiles": "CN1CCN([C@@H]2Cc3ccccc3Sc3ccc(Cl)cc32)CC1", "AC50": "0.398 µM (active)"}
{"smiles": "CC(C)C(=O)NCCc1nc2ccccc2n1CCCOc1ccc(Cl)cc1", "AC50": "3.16 µM (active)"}
{"smiles": "O=C(c1ccncc1)N1CCC[C@@]2(CCN(c3ccccn3)C2)C1", "AC50": "inactive"}
{"smiles": "Nc1ccc(S(=O)(=O)Nc2ccccn2)cc1", "AC50": "inactive"}
{"smiles": "O=[N+]([O-])c1ccc(CSc2ncnc3c2ncn3[C@@H]2O[C@@H](CO)[C@@H](O)[C@H]2O)cc1", "AC50": "inactive"}
{"smiles": "CCOC(=O)c1nn(-c2ccccc2)c(-c2ccccc2)c1C(=O)c1ccccc1", "AC50": "inactive"}
{"smiles": "CC(C)C(NC(=O)OCc1ccccc1)C(=O)O", "note": "(stereo unspecified)", "AC50": "inactive"}
{"smiles": "COC(=O)CC1C(=O)NCCN1C(=O)Nc1ccc(Cl)cc1", "note": "(stereo unspecified)", "AC50": "inactive"}
